Eight molecules from PubChem BioAssay (Tox21) can be followed below.

Assay [1] is described as follows: Nuclear factor erythroid 2-related factor 2/antioxidant responsive element (Nrf2/ARE) small molecule agonists: qHTS cell viability counter screen in human keratinocytes (AID 1919968; active = well fitted curve in the direction sought with a large enough effect in the repeat runs; an effect the other way counts as inactive or inconclusive; note: nearly all actives have a fitted effect of over 55% in size). The procedure, abridged:
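Cells of the KeratinoSens line were plated at 1,500 per well and left for 5 h before compound transfer from DMSO stocks. After a 23 h incubation (37 C, 5% CO2), CellTiter-Fluor was added. Signal was taken as fluorescence intensity 1 h later.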
On the technique in general: In qHTS, concentration-response curves come from the screen itself.

The nature of assay [2]: Nuclear factor erythroid 2-related factor 2/antioxidant responsive element (Nrf2/ARE) small molecule agonists: luciferase reporter gene qHTS assay in human keratinocytes (AID 1919969; note: nearly all actives have a fitted effect of over 35% in size; note: potency is the fitted concentration of half-maximal effect). (Reporter assays use an easily measured gene product as a stand-in for the process of interest.)
Assay [3] has as its target Gonadotropin-releasing hormone receptor (Homo sapiens) (UniProt P30968). In words: Human gonadotropin-releasing hormone receptor (GnRHR) small molecule agonists, calcium flux assay in GnRHR-HEK293 cells (AID 1920063). Note: nearly all actives have a fitted effect of over 35% in size. Note: potency is the fitted concentration of half-maximal effect. In short, it runs like this: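 Compounds dissolved in DMSO are pin-transferred onto dye-loaded GnRHR-HEK293 cells, which were seeded 18 h before at 37 C/5% CO2. Calcium signal is read as fluorescence intensity at 1 s intervals for 3 min.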

Assay [4] in a line: G protein-coupled receptor (GPCR) small molecule agonists, calcium flux assay: HEK293 wild type cell line counter screen (AID 1920065). The procedure, abridged:
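Tox21 10K compounds, 15 concentrations each in triplicate, pin-transferred in DMSO onto dye-loaded cells; kinetic read at 480/540 nm for 3 min, 1 s intervals.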
(In general: A change in cytosolic calcium serves as a functional read-out for many receptors and channels.)

A short description of assay [5]: p53 small molecule agonists, cell-based qHTS assay with rat liver microsomes (AID 1963578). The procedure, abridged: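 p53RE-bla cells were exposed to compounds together with rat liver microsomes (0.5 mg/mL final) and NADPH (0.5 mg/mL final) for 16 h at 37 C, then read by LiveBLAzer beta-lactamase fluorescence after 2 h at room temperature.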
A short description of assay [6]: p53 small molecule agonists, cell-based qHTS assay with rat liver microsomes: qHTS cell viability counter screen (AID 1963580). Note: nearly all actives have a fitted effect of over 45% in size. In short, it runs like this: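 Cytotoxicity counter screen: intracellular ATP read by CellTiter-Glo luminescence in the p53 reporter wells. HCT-116 p53RE-bla cells were treated for 16 h at 37 C alongside rat liver microsomes and NADPH, each 0.5 mg/mL final.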

Assay [7] in a line: p53 small molecule agonists, cell-based qHTS assay: qHTS cell viability counter screen (AID 1963581). Note: nearly all actives have a fitted effect of over 45% in size. The procedure, abridged: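 ATP content measured by luminescence in HCT-116 p53RE-bla cells treated 16 h at 37 C, same wells as the reporter screen.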
Assay [8] can be described thus: p53 small molecule agonists, cell-based qHTS assay (AID 1963582; active = well fitted activation curve with a large enough effect in the signal ratio in the repeat runs, not every such curve was filed as active; the % refers to the signal ratio). In short, it runs like this:
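16 h compound exposure (37 C) of p53 response element–bla cells, preceded by 5 h recovery at 37 C/5% CO2; read-out via LiveBLAzer B/G FRET substrate, 2 h RT, fluorescence intensity.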

In assay [9] the target is D(2) dopamine receptor (Homo sapiens) (UniProt P14416). As to the kind of experiment: Dopamine D2 receptor (DRD2) small molecule antagonists, cell-based qHTS assay (AID 1963595; active = well fitted inhibition curve with a large enough effect in the signal ratio in the repeat runs, with a control signal flat; the % refers to the signal ratio; note: potency is the fitted concentration of half-maximal effect). In short, it runs like this:
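Readout: HTRF cAMP, cAMP-d2 competing with cellular cAMP for anti-cAMP cryptate, read after 1 h. Cells: DRD2-HEK293. Conditions: 0.1 mM Ro20-1724, 12 nM quinpirole, 200 nM NKH477, 30 min RT.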

Assay [10] addresses KiSS-1 receptor (Homo sapiens) (UniProt Q969F8). In words: Human kisspeptin (KISS1R) small molecule agonists, calcium flux assay in KISS1R-HEK293 cells (AID 1920064; active = well fitted curve in the direction sought with a large enough effect in the repeat runs; an effect the other way counts as inactive or inconclusive). The procedure, abridged:
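Cell line: HEK293, stable human KISS1R. Dye loading 1 h at 37 C after 18 h culture. Read: kinetic fluorescence, 480/540 nm, 3 min at 1 s intervals.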

Assay [11] is described as follows: p53 small molecule agonists, cell-based qHTS assay with human liver microsomes: qHTS cell viability counter screen (AID 1963579). Note: nearly all actives have a fitted effect of over 45% in size. In short, it runs like this:
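p53RE-bla cells (4,000/well) were pre-incubated 5 h at 37 C, then given compounds in DMSO plus human liver microsomes (0.5 mg/mL final) and NADPH (0.5 mg/mL final) for 16 h at 37 C. Viability was read by CellTiter-Glo luminescence.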

Assay [12] concerns the target 5-hydroxytryptamine receptor 2A (Homo sapiens) (UniProt P28223). As to the kind of experiment: 5-hydroxytryptamine receptor 2A (HTR2A) small molecule antagonists, cell-based qHTS assay (AID 1963586). Note: nearly all actives have a fitted effect of over 45% in size. In short, it runs like this:
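CHO cells stably expressing human HTR2A were plated for 18 h at 37 C, then loaded with calcium dye for 1 h. Compounds were preincubated 5 min at room temperature before DOI (4 nM solution) was added. Kinetic fluorescence was read for 3 min.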

Assay [13] shares this target. As to the kind of experiment: 5-hydroxytryptamine receptor 2A (HTR2A) small molecule agonists, cell-based qHTS assay (AID 1963587). Note: nearly all actives have a fitted effect of over 30% in size. The procedure, abridged:
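Kinetic calcium-flux fluorescence (2 min, 1 sec intervals) after compound addition in agonist mode. HTR2A-CHO cells were cultured 18 h, then dye-loaded 1 h at 37 C.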

The target of assay [14] is Muscarinic acetylcholine receptor M1 (Homo sapiens) (UniProt P11229). As to the kind of experiment: Cholinergic receptor muscarinic 1 (CHRM1) small molecule antagonists, cell-based qHTS assay (AID 1963588). Note: nearly all actives have a fitted effect of over 40% in size. The procedure, abridged:
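Compounds were tested at 15 concentrations in three independent runs. Dye-loaded CHRM1-CHO cells were exposed 5 min at room temperature before stimulation by acetylcholine added at 50nM. Intracellular calcium was read kinetically on FDSS for 3 min.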

Assay [15] has the same target. In words: Cholinergic receptor muscarinic 1 (CHRM1) small molecule agonists, cell-based qHTS assay (AID 1963589). Note: nearly all actives have a fitted effect of over 35% in size. The procedure, abridged: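 Homogeneous fluorescence calcium flux, agonist mode. Human M1-expressing CHO cells; compound dosed at 15 concentrations, three independent runs; signal sampled every 1 sec.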
Assay [16] is described as follows: cAMP Responsive Elements (CRE) small molecule agonists, cell-based qHTS assay (AID 1963590). In short, it runs like this:
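HEK 293T cells stably bearing CRE-bla were plated at 2,000 cells per well and rested 18 h. Compounds, positive controls or DMSO were added for 3 h at 37 C. LiveBLAzer B/G substrate was then loaded for 2 h at room temperature.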

Assay [17] concerns the target Beta-2 adrenergic receptor (Homo sapiens) (UniProt P07550). As to the kind of experiment: Adrenergic beta2 receptor (ADRB2) small molecule antagonists, cell-based qHTS assay (AID 1963592). Note: series mostly up to about 92 µM; nearly all actives have a fitted effect of over 50% in size. In short, it runs like this: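 Assay format: CHO-ADRB2 cells, 18-20hr seeding at 37C/5% CO2, then compound plus 1nM isoproterenol agonist mix for 0.5hr RT. Homogeneous time-resolved fluorescence cAMP detection after 1hr, expressed as 665/615 nm ratio.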

Assay [18] has the same target. In words: Adrenergic beta2 receptor (ADRB2) small molecule agonists, cell-based qHTS assay (AID 1963593).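 Note: CHO cells stably overexpressing human ADRB2.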 The procedure, abridged:
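CHO cells stably over-expressing ADRB2 were plated overnight at 37C, then dosed with compounds plus a stimulation mix containing 100uM IBMX and 25uM Ro-20-1724 for 0.5hr at room temperature. cAMP was measured by HTRF competition, 1hr.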

Assay [19] addresses D(2) dopamine receptor (Homo sapiens) (UniProt P14416). In words: Dopamine D2 receptor (DRD2) small molecule agonists, cell-based qHTS assay (AID 1963594). Note: nearly all actives have a fitted effect of over 35% in size. The procedure, abridged: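 cAMP accumulation in DRD2-HEK293 cells measured by HTRF after 1 h detection; compounds added 10 min before NKH477 (200nM […]) forskolin-analogue stimulation, 30 min at room temperature, with Ro20-1724 present at 0.1 mM final.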

Assay [20] in a line: cAMP Responsive Elements (CRE) small molecule antagonists, cell-based qHTS assay (AID 1963591; active = well fitted inhibition curve with a large enough effect in the signal ratio in the repeat runs, not every such curve was filed as active; the % refers to the signal ratio). The procedure, abridged: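 First, CRE-bla HEK293T cells settled 18 h at 37 C. Next, compound and 0.25 uM final NKH477 were applied for 3 h. Last, LiveBLAzer B/G substrate was loaded for 2 h at room temperature.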

Unmarked numbers belong to inactive results. Results filed as inconclusive are left out. The source made the active and inactive calls. Unless noted, calls come from the whole dose curve.
% is set by controls: 0 for no effect and ±100 for the full control effect.

Chain of D(2) dopamine receptor (Homo sapiens) (P14416 whole entry, looked up): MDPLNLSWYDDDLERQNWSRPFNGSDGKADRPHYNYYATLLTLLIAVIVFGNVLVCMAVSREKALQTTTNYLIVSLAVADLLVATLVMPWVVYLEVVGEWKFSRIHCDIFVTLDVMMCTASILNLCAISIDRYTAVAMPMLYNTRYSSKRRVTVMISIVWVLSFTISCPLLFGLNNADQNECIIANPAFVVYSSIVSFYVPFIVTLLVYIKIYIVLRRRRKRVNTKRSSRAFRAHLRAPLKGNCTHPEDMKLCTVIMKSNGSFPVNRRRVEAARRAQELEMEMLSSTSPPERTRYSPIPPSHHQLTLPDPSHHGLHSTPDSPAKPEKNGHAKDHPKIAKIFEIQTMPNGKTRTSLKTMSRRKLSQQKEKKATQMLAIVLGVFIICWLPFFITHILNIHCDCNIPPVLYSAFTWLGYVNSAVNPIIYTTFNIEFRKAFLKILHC
Chain of Muscarinic acetylcholine receptor M1 (Homo sapiens) (P11229 whole entry, looked up): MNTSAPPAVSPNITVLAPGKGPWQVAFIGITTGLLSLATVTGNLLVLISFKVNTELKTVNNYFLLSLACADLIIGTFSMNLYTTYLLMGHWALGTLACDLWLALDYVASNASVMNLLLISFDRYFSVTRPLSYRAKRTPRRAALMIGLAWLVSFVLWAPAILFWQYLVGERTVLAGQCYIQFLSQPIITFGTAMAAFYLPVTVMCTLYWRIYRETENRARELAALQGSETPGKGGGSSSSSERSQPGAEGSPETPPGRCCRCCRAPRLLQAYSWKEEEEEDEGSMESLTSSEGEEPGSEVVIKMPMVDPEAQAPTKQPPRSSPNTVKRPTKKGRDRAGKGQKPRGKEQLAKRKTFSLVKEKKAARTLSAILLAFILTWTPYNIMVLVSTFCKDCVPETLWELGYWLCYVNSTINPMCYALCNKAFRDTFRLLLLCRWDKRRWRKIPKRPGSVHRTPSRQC
Chain of 5-hydroxytryptamine receptor 2A (Homo sapiens) (P28223 whole entry, looked up): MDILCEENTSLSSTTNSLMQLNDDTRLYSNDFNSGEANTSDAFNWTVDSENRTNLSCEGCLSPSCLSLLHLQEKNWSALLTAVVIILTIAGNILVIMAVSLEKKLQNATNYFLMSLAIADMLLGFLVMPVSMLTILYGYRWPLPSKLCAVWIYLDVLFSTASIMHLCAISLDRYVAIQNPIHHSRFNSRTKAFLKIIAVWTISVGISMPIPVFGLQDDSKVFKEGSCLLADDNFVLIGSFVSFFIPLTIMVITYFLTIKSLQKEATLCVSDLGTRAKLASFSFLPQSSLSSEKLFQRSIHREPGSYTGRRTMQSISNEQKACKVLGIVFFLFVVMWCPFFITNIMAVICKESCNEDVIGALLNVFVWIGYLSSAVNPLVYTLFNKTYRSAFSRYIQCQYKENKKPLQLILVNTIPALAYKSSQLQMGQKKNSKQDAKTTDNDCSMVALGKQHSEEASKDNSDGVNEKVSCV
Chain of KiSS-1 receptor (Homo sapiens) (Q969F8 whole entry, looked up): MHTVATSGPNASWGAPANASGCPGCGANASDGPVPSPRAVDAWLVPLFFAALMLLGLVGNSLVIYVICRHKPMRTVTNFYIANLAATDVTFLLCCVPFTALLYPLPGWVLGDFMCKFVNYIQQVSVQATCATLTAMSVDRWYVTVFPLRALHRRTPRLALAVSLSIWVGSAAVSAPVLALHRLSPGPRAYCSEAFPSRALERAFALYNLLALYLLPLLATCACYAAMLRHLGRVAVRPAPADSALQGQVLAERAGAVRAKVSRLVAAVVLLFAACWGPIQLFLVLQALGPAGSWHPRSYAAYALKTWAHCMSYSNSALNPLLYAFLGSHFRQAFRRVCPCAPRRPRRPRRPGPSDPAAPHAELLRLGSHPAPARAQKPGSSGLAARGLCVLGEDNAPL
Chain of Beta-2 adrenergic receptor (Homo sapiens) (P07550 whole entry, looked up): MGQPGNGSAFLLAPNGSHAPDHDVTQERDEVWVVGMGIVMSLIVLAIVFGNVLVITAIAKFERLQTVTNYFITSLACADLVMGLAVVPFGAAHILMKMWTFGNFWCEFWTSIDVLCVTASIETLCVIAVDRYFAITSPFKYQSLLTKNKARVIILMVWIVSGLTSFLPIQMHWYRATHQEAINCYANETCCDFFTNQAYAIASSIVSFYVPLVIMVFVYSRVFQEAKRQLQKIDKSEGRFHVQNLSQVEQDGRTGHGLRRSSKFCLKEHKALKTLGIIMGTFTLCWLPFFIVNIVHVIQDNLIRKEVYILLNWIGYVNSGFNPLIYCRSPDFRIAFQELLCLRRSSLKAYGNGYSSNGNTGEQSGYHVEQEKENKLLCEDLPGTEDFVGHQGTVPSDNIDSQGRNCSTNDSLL
Chain of Gonadotropin-releasing hormone receptor (Homo sapiens) (P30968 whole entry, looked up): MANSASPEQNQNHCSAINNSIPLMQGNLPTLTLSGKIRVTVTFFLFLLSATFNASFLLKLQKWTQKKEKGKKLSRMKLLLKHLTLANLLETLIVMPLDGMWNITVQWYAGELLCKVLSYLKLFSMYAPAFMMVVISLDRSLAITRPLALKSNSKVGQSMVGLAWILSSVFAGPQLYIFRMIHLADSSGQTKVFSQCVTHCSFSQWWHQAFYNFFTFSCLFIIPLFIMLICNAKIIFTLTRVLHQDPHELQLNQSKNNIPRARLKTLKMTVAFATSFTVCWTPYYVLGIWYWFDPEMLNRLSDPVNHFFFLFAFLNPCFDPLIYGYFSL

Take `CNCC(O)c1ccc(O)c(O)c1` (stereo not drawn): the Potency entry in assay [1], in assay [2], in assay [4], in [5], in [6] and in [7] was “inactive” each time. Moreover, the Potency result in assay [8] is “inactive”. In addition, the values for the Potency in assay [3] and in assay [9] were 0.0425 µM (active) and 5.31 µM (active), respectively.

With `CCCCN1C[C@H](O)[C@@H](O)[C@H](O)[C@H]1CO`, the Potency result in [1], in assay [2], in assay [3], in [10], in assay [11] and in assay [7] was “inactive” each time. The Potency entry in assay [12], in assay [13], in [14], in [15], in assay [16] and in assay [17] was “inactive” in each case. Moreover, the Potency entry in assay [18], in assay [19] and in [9] was “inactive” each time.

For the molecule `C/C(=C\c1ccc(C(=O)O)cc1)c1ccc2c(c1)C(C)(C)CCC2(C)C`, the Potency result in assay [1], in assay [2], in assay [3], in [4], in assay [11] and in assay [6] was “inactive” throughout. Also, the Potency result in [8], in assay [12], in assay [13], in [14], in assay [15] and in [16] was “inactive” throughout. For the same molecule, the Potency entry in assay [20], in assay [17], in [19] and in assay [9] was “inactive” throughout.

Turning to `CC1CN(c2cc3c(cc2F)c(=O)c(C(=O)O)cn3-c2ccc(F)cc2F)CCN1` (stereo not drawn), the activity change, negative = cytotoxicity is 6.63% [at 8.39 µM] in assay [1], 1.1% [at 5.99 µM] in [11], -0.821% [at 5.99 µM] in assay [6] and 22.9% [at 5.99 µM] in assay [7]. The activity, positive = activation in assay [2] is 4.55% [at 8.39 µM]. Also, the activity change in assay [3] was -0.555% [at 5.22 µM, active compounds read high]. The activation in assay [10] was 3.09% [at 6.97 µM]; in [16] it was -2.24% [at 8.39 µM]; in assay [19] it was -7.78% [at 8.39 µM]. Also, the activity change, negative = inhibition is 4.5% [at 8.39 µM] in [17] and -0.708% [at 8.38 µM] in [9].

`CC(C)CCCCCOC(=O)CCCCC(=O)OCCCCCC(C)C`: the Potency entry in assay [1], in assay [3], in assay [10], in [11], in [6] and in assay [7] was “inactive” throughout. The Potency entry in [12], in assay [13], in [14], in assay [15], in assay [16] and in [20] was “inactive” each time. In addition, the Potency entry in assay [17], in assay [19] and in [9] was “inactive” each time. The Potency in [2] was 48.6 µM (active).

As for `C=C1CCC2CC1C2(C)C` (stereo not drawn), the Potency result in [1], in [2], in assay [3], in assay [10], in assay [11] and in assay [6] was “inactive” throughout. Moreover, the Potency entry in [7], in [12], in assay [13], in assay [14], in assay [15] and in assay [16] was “inactive” throughout. The Potency entry in assay [20], in assay [17], in [19] and in assay [9] was “inactive” throughout.

Take `CC(=O)OC(C(=O)c1ccccc1)c1ccccc1` (stereo not drawn): the Potency result in [1], in assay [2], in assay [3], in assay [10], in assay [11] and in [6] was “inactive” throughout. The Potency result in [7], in assay [13], in [14], in [15], in [16] and in assay [20] was “inactive” each time. For the same molecule, the Potency entry in assay [19] and in assay [9] was “inactive” in each case.

In the case of `C=C(C)[C@@H]1CC=C(C)C(=O)C1`, the Potency entry in assay [1], in assay [2], in [3], in [10], in assay [11] and in assay [6] was “inactive” each time. Further, the Potency entry in [7], in [12], in [13], in assay [14], in assay [15] and in [16] was “inactive” in each case. Besides, the Potency result in assay [20], in assay [17], in assay [19] and in assay [9] was “inactive” each time.
